Results: paper PMC5540273 (PLoS ONE, 2017)

System: DYRK1B
Settings: concentration: 1 μM,replicates: in singlicate; n = 1
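Also: KINOMEscan kinase panel screen.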

Row | Structure (SMILES) | %Inh [%]
1 | CS(=O)c1ccc(-c2coc3ccc(-c4n[nH]c(=O)o4)cc23)cc1 (stereo not shown) | 68
2 | Cc1ccc(Nc2ccnc(Nc3ccc4c(c3)CS(=O)(=O)C4)n2)cc1O.Cl [GW579362] | 48
3 | CS(=O)(=O)Nc1ccc(-c2ccnc3[nH]ccc23)cc1 [GSK993273] | 84
4 | COc1cc(Nc2nccc(N3CCC(NC(=O)c4cccc(C#N)c4)C3)n2)cc(OC)c1OC (stereo not shown) [GSK1379751] | 15
5 | O=c1[nH]cc(-c2ccc(O)cc2)c2sc(-c3ccncc3)cc12 [GSK1033723] | 84
6 | COc1cccc(CNC(=O)NC2CCN(c3ccnc(Nc4cc(OC)c(OC)c(OC)c4)n3)C2)c1 (stereo not shown) [GSK1379765] | 17
7 | O=C1NCCc2[nH]c(-c3ccncc3)cc21 | 97.6
8 | O=C(Nc1ccc(Oc2ccc3nc(NC(=O)C4CC4)cn3n2)c(F)c1)c1cccn(-c2ccccc2)c1=O | 30
9 | COC(=O)c1cccc(NC(=O)NC2CCN(c3ccnc(NCc4ccc(F)cc4)n3)CC2)c1 [GSK1379860] | 21
10 | Nc1nccc(-c2ccc3c(N)n[nH]c3c2)n1 [GSK1034945] | 75
11 | CC(C(=O)NC1CCN(c2ccnc(Nc3ccc(F)cc3)n2)C1)c1ccc(Cl)cc1 (stereo not shown) [GSK1379713] | 12
12 | Cc1ccc(C(=O)Nc2ccc(Oc3ccc4nc(NC(=O)C5CC5)cn4c3)c(F)c2)c(=O)n1-c1ccccc1 | 39
13 | OCCn1cc(-c2cnc3nnn(Cc4ccc5ncccc5c4)c3n2)cn1 | 19
14 | CN1CCN(CCNc2nc3cc(Oc4ccc(NC(=O)Nc5cc(C(F)(F)F)ccc5F)cc4)ccc3[nH]2)CC1.Cl.Cl [GW768504] | 15
15 | CCn1c(-c2nonc2N)nc2cncc(CNC3CCNCC3)c21.Cl [SB-747651] | 12
16 | FC(F)(F)c1cc(Br)cc(Nc2nccc(-c3cnn4ncccc34)n2)c1 [GW810578] | 98.3
17 | Cn1ccc2ncnc(Oc3ccc(NC(=O)Nc4cncc(C(F)(F)F)c4)c(Cl)c3)c21 | 5
18 | O=C(Nc1n[nH]c2cc(-c3ccco3)ccc12)C1CC1 [SB-737447] | 0

Row | Structure (SMILES) | %Inh [%]
19 | CN(c1ccc2c(c1)nc(NCc1ccc(F)cc1)n2C)c1ccnc(Nc2ccc(CS(C)(=O)=O)cc2)n1.Cl [GW813244] | 4
20 | CCN1CCN(CCCC(=O)Nc2n[nH]c3nc(-c4ccc(O)cc4)c(Br)cc23)CC1 [SB-731579] | 77
21 | Cn1cc(-c2cccc3c(N)c(C(N)=O)nnc23)cn1 | 8
22 | O=C(Nc1cccc(C(F)(F)F)c1)c1cccc(Oc2ccc3nccn3n2)c1 | 14
23 | Cn1ccc2ncnc(Oc3ccc(NC(=O)Nc4cnn(C(C)(C)C)c4)c(Cl)c3)c21 | 62
24 | COc1ccc(Nc2nccc(N3CCC(NC(=O)c4cccc(C#N)c4)C3)n2)cc1 (stereo not shown) [GSK1379730] | 39
25 | CC(C)S(=O)(=O)N1CCN(Cc2ccc3c(c2)nc(NC(=O)c2ccsc2)n3C[C@H](O)c2ccccc2)CC1 [GW635815] | 70
26 | Cn1ccc2ncnc(Oc3ccc(NC(=O)Nc4cccc(C(F)(F)F)c4)c(F)c3)c21 | 0
27 | Cc1ccc2c(-c3ccnc(Nc4ccc(C(F)(F)F)cc4)n3)cnn2n1 [GW819776] | 65
28 | c1ccc(Oc2ccc(Nc3ccnc4ccc(-c5ccccn5)cc34)cc2)cc1 [GW407034] | 0
29 | COc1cc2ncn(-c3cc(OCC4CCCCC4)c(C(N)=O)s3)c2cc1OC [GSK204559] | 11
30 | Cl.Nc1n[nH]c2cc(-c3ccccn3)ccc12 [GSK2189892] | 10
31 | CNC(=O)c1ccccc1Nc1nc(Nc2cccc(CS(C)(=O)=O)c2)ncc1C.O=CO [GSK1520489] | 83
32 | CN1CCN(CCCNc2nccc(-c3c(-c4ccc(F)cc4)nn4cc(C(N)=O)ccc34)n2)CC1 [GW622475] | 100
33 | CC(C)c1nc(-c2cccc(NS(=O)(=O)c3ccccc3)c2)c(-c2ccnc(Nc3ccc4c(c3)CN(C)CC4)n2)s1 [GSK1649598] | 20
34 | COc1cccc(C2=C(Nc3cccc(Cl)c3)C(=O)NC2=O)c1 [SB-341556] | 0
35 | Cl.Cl.NC[C@H](CC1CCCCC1)NC(=O)c1ccc(-c2ccnc3[nH]ccc23)s1 [GSK1581428] | 27
36 | Cn1ccc2ncnc(Oc3ccc(NC(=O)Nc4cc(C(C)(C)C)on4)c(Cl)c3)c21 | 39

System: DYRK2
Settings: concentration: 1 μM,replicates: in singlicate; n = 1

Row | Structure (SMILES) | %Inh [%]
37 | CS(=O)c1ccc(-c2coc3ccc(-c4n[nH]c(=O)o4)cc23)cc1 (stereo not shown) | 10
38 | Cc1ccc(Nc2ccnc(Nc3ccc4c(c3)CS(=O)(=O)C4)n2)cc1O.Cl [GW579362] | 88
39 | CS(=O)(=O)Nc1ccc(-c2ccnc3[nH]ccc23)cc1 [GSK993273] | 44
40 | COc1cc(Nc2nccc(N3CCC(NC(=O)c4cccc(C#N)c4)C3)n2)cc(OC)c1OC (stereo not shown) [GSK1379751] | 0
41 | O=c1[nH]cc(-c2ccc(O)cc2)c2sc(-c3ccncc3)cc12 [GSK1033723] | 87
42 | COc1cccc(CNC(=O)NC2CCN(c3ccnc(Nc4cc(OC)c(OC)c(OC)c4)n3)C2)c1 (stereo not shown) [GSK1379765] | 9
43 | O=C1NCCc2[nH]c(-c3ccncc3)cc21 | 97.1
44 | O=C(Nc1ccc(Oc2ccc3nc(NC(=O)C4CC4)cn3n2)c(F)c1)c1cccn(-c2ccccc2)c1=O | 0
45 | COC(=O)c1cccc(NC(=O)NC2CCN(c3ccnc(NCc4ccc(F)cc4)n3)CC2)c1 [GSK1379860] | 2
46 | Nc1nccc(-c2ccc3c(N)n[nH]c3c2)n1 [GSK1034945] | 93.1
47 | CC(C(=O)NC1CCN(c2ccnc(Nc3ccc(F)cc3)n2)C1)c1ccc(Cl)cc1 (stereo not shown) [GSK1379713] | 10
48 | Cc1ccc(C(=O)Nc2ccc(Oc3ccc4nc(NC(=O)C5CC5)cn4c3)c(F)c2)c(=O)n1-c1ccccc1 | 0
49 | OCCn1cc(-c2cnc3nnn(Cc4ccc5ncccc5c4)c3n2)cn1 | 0
50 | CN1CCN(CCNc2nc3cc(Oc4ccc(NC(=O)Nc5cc(C(F)(F)F)ccc5F)cc4)ccc3[nH]2)CC1.Cl.Cl [GW768504] | 0
51 | CCn1c(-c2nonc2N)nc2cncc(CNC3CCNCC3)c21.Cl [SB-747651] | 25
52 | FC(F)(F)c1cc(Br)cc(Nc2nccc(-c3cnn4ncccc34)n2)c1 [GW810578] | 47
53 | Cn1ccc2ncnc(Oc3ccc(NC(=O)Nc4cncc(C(F)(F)F)c4)c(Cl)c3)c21 | 0
54 | O=C(Nc1n[nH]c2cc(-c3ccco3)ccc12)C1CC1 [SB-737447] | 31
55 | CN(c1ccc2c(c1)nc(NCc1ccc(F)cc1)n2C)c1ccnc(Nc2ccc(CS(C)(=O)=O)cc2)n1.Cl [GW813244] | 30

Row | Structure (SMILES) | %Inh [%]
56 | COc1cccc(OC)c1C(=O)Nc1cccc(-c2nn3ccccc3c2-c2ccnc(Nc3cccc(F)c3)n2)c1 [GSK361065] | 0
57 | CCN1CCN(CCCC(=O)Nc2n[nH]c3nc(-c4ccc(O)cc4)c(Br)cc23)CC1 [SB-731579] | 74
58 | Cn1cc(-c2cccc3c(N)c(C(N)=O)nnc23)cn1 | 70
59 | O=C(Nc1cccc(C(F)(F)F)c1)c1cccc(Oc2ccc3nccn3n2)c1 | 6
60 | Cn1ccc2ncnc(Oc3ccc(NC(=O)Nc4cnn(C(C)(C)C)c4)c(Cl)c3)c21 | 6
61 | COc1ccc(Nc2nccc(N3CCC(NC(=O)c4cccc(C#N)c4)C3)n2)cc1 (stereo not shown) [GSK1379730] | 0
62 | CC(C)S(=O)(=O)N1CCN(Cc2ccc3c(c2)nc(NC(=O)c2ccsc2)n3C[C@H](O)c2ccccc2)CC1 [GW635815] | 21
63 | Cn1ccc2ncnc(Oc3ccc(NC(=O)Nc4cccc(C(F)(F)F)c4)c(F)c3)c21 | 0
64 | Cc1ccc2c(-c3ccnc(Nc4ccc(C(F)(F)F)cc4)n3)cnn2n1 [GW819776] | 29
65 | c1ccc(Oc2ccc(Nc3ccnc4ccc(-c5ccccn5)cc34)cc2)cc1 [GW407034] | 0
66 | COc1cc2ncn(-c3cc(OCC4CCCCC4)c(C(N)=O)s3)c2cc1OC [GSK204559] | 33
67 | Cl.Nc1n[nH]c2cc(-c3ccccn3)ccc12 [GSK2189892] | 22
68 | CNC(=O)c1ccccc1Nc1nc(Nc2cccc(CS(C)(=O)=O)c2)ncc1C.O=CO [GSK1520489] | 97
69 | CN1CCN(CCCNc2nccc(-c3c(-c4ccc(F)cc4)nn4cc(C(N)=O)ccc34)n2)CC1 [GW622475] | 19
70 | CC(C)c1nc(-c2cccc(NS(=O)(=O)c3ccccc3)c2)c(-c2ccnc(Nc3ccc4c(c3)CN(C)CC4)n2)s1 [GSK1649598] | 23
71 | COc1cccc(C2=C(Nc3cccc(Cl)c3)C(=O)NC2=O)c1 [SB-341556] | 2
72 | Cl.Cl.NC[C@H](CC1CCCCC1)NC(=O)c1ccc(-c2ccnc3[nH]ccc23)s1 [GSK1581428] | 80
73 | Cn1ccc2ncnc(Oc3ccc(NC(=O)Nc4cc(C(C)(C)C)on4)c(Cl)c3)c21 | 23
